# Measured values reported in PubChem BioAssay (NCATS).
# Values joined by “and” are separate entries in the source; they are usually repeats but may differ in a detail not shown here. Equal entries are not always repeated. Values without a mark were called inactive. Results filed as inconclusive are left out. Entries that show only a call come without a potency. Active and inactive are the calls of the source. Unless noted, the call rests on the fitted dose curve; in most records, active means well fitted curve in the direction sought with a large enough effect; inconclusive means small, poorly fitted or top-dose-only effect, or another doubt; inactive means no such curve, though single readings can be large; an effect the other way counts as inactive or inconclusive.
# Key:
# [1] = Cell Viability - NIH 3T3 (AID 541); conditions: NIH 3T3 cell viability, qHTS; activity change, negative = cytotoxicity: at 92.2 µM (top of the series);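 further: cells exposed to compound for 40 hours; nearly all actives have a fitted effect of over 25% in size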
# How it was run: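 qHTS format; 40 hr compound exposure, 37 °C; CellTiter-Glo luminescence (cellular ATP) read-out after 20 min at RT. Decrease in ATP = cytotoxicity; AC50 from standard Hill fit.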
# [2] = Cell Viability - HUV-EC-C (AID 542);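 further: cells exposed to compound for 40 hours; nearly all actives have a fitted effect of over 35% in size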
# How it was run: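 Luminescent ATP read-out (CellTiter-Glo, 20 min room temperature) after 40 hr compound treatment of HUV-EC-C cells at 37 °C. Concentration-response data fitted with the standard Hill equation to give AC50; tamoxifen and doxorubicin served as positive controls.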
# [3] = Cellular Toxicity (caspase-3) HUV-EC-C (AID 656)
# How it was run: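 Luminescent Caspase-Glo 3/7 readout after 16 h, 37 °C compound exposure of HUV-EC-C endothelial cells, 1000 per well, complete medium. AC50 derived by Hill fitting, with DMSO as baseline and 100 uM tamoxifen as full activation.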
# [4] = Cellular Toxicity (caspase-3) H-4-II-E (AID 663); conditions: Potency: caspase-3 activation;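 further: cells exposed to compound for 16 hr before readout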
# How it was run: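 H-4-II-E rat hepatoma, 1500 cells/well, 5 hr settle at 37 °C; compound 16 hr, 37 °C, complete medium; Caspase-Glo 3/7, 20 min RT; luminescence. DMSO = 0%, 100 uM tamoxifen = 100%; Hill-equation AC50.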
# [5] = Cellular Toxicity (caspase-3) NIH 3T3 (AID 666)
# How it was run: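 NIH 3T3, 1000 cells/well, 5 hr settle then 16 hr compound at 37°C; Caspase-Glo 3/7, 20 min RT, luminescence. DMSO = basal, 100 uM tamoxifen = 100%. Hill-equation AC50, qHTS.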
# [6] = molecular target: Cytochrome P450 3A4 (Homo sapiens) (UniProt P08684); assay: qHTS Assay for Inhibitors and Substrates of Cytochrome P450 3A4 (AID 884); further: nearly all actives have a fitted effect of over 50% in size; further: potency means the concentration at half of the fitted maximal effect
# How it was run: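 Luminescent readout of luciferin produced by CYP3A4 (20 nM) dealkylation of Luciferin-PPXE, 25 uM (its KM). NADPH-driven reaction ran 60 min at RT after 10 min compound preincubation; data scaled to 57 uM ketoconazole as 100% inhibition.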
# [7] = MultiTox-Fluor Cytotoxicity Assay - LYMP1-003 - Live Cells (AID 962);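 further: cells exposed to compound for 16 hours at 37 °C; cytotoxic hits lower the live-cell protease signal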
# How it was run: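 Readout: live-cell fluorescence (Ex/Em=405/510) from GF-AFC cleavage after 60 min MultiTox-Fluor reagent at room temperature. Lymphoblastoid LYMP1-003 cells, 16 hr compound treatment, 37 C. Concentration-response fitted to standard Hill equation for AC50.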
# [8] = Cell Viability - LYMP2-003 (AID 965);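 further: cells exposed to compounds for 24 h before reading; nearly all actives have a fitted effect of over 50% in size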
# How it was run: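 CellTiter-Glo luminescence quantified ATP loss after 24 h compound treatment of LYMP2-003 lymphoblastoid cells at 37 C. Titration series were fitted with the standard Hill equation to give AC50.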
# [9] = molecular target: Vitamin D3 receptor (Homo sapiens) (UniProt P11473); assay: qHTS assay for small molecule antagonists of vitamin D receptor signaling (AID 588541; calls by dose curve;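 further: receptor activated by calcitriol during compound treatment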)
# How it was run: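 VDR-UAS-bla HEK293T cells in 2% charcoal-stripped FBS were stimulated with 1-alpha,25-dihydroxyvitamin D3 (3 nM final) plus compound for 16 h at 37 C. The beta-lactamase CCF4 readout was normalized to 50 nM agonist and DMSO, and Hill fits gave IC50.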
# [10] = qHTS assay for small molecule agonists of the antioxidant response element (ARE) signaling pathway (AID 651741; active means well fitted activation curve with a large enough effect in the signal ratio; the % refers to the signal ratio; further: potency means the concentration at half of the fitted maximal effect)
# How it was run: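 HepG2 ARE-bla reporter cells, 2,000/well; 5 h settle at 37 C/5% CO2; compound pin transfer (23 nL, DMSO); 16 h at 37 C; LiveBLAzer B/G FRET substrate, 2 h RT; fluorescence intensity read.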
# [11] = qHTS assay for small molecule activators of the nuclear factor-kappa B (NF-kB) signaling pathway (AID 651749; active means well fitted activation curve with a large enough effect in the signal ratio; the % refers to the signal ratio); conditions: NF-kB-bla ME-180 cells, beta-lactamase FRET ratio, 16 h; hits give high values
# How it was run: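 NF-kB-bla ME-180 cells, 2,000/well; 23 nL compound or DMSO pinned; 16 hr, 37C/5% CO2; beta-lactamase FRET read-out.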
# [12] = molecular target: Nuclear receptor ROR-gamma (Homo sapiens) (UniProt P51449); assay: qHTS assay for small molecule antagonists of the retinoid-related orphan receptor gamma (ROR-gamma) signaling pathway (AID 651802);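 further: CHO cells with doxycycline-induced ROR-gamma expression; luciferase reporter luminescence driven by ROR response element; nearly all actives have a fitted effect of over 60% in size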
# How it was run: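 Luciferase read-out: ONE-Glo luminescence after 30 min at room temperature, following 16hr doxycycline induction at 37C, 5% CO2 of CHO cells with TET-inducible ROR and RORE-LUC reporter; decreased luminescence = reduced reporter activity.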
# [13] = qHTS assay for small molecule agonists of the antioxidant response element (ARE) signaling pathway measured by Nrf2-dependant transcriptional activity - cell viability counter screen (AID 720653; active means well fitted curve in the direction sought with a large enough effect in the repeat runs; an effect the other way counts as inactive or inconclusive); conditions: ARE-bla HepG2 viability, CellTiter-Glo ATP luminescence, 16 h; max response: hits give low values
# How it was run: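 ARE-bla HepG2 cells treated with compounds for 16 h at 37C; this counter screen measures viability as intracellular ATP by CellTiter-Glo luminescence after 30 min at room temperature.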
# [14] = qHTS assay for cell viability of HEK293 cells (AID 743288); conditions: ATP luminescence (CellTiter-Glo), 18 h; max response: hits give low values; further: nearly all actives have a fitted effect of over 50% in size; further: potency means the concentration at half of the fitted maximal effect
# How it was run: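 Readout is luciferase-coupled ATP content (CellTiter-Glo luminescence, 30 min room temperature) as a measure of metabolically competent cells. Parental HEK293 cells were plated 5 h or more before compound addition, then treated 18 h at 37 C.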
# [15] = qHTS assay for small molecule activators of the human pregnane X receptor (PXR) signaling pathway (AID 720659; call rule not given here)
# [16] = Cellular Toxicity (caspase-3) N2a (AID 665);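 further: compound exposure lasted 16 h at 37 °C before readout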
# How it was run: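 Luminescent Caspase-Glo 3/7 readout in N2a mouse neuroblastoma cells after 16 h compound exposure at 37 °C. Signal scaled to DMSO (basal) and 10 uM staurosporine (100%). Concentration-response fitted with Hill equation for AC50.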
# [17] = MultiTox-Fluor Cytotoxicity Assay - LYMP1-003 - Dead Cells (AID 961); further: nearly all actives have a fitted effect of over 70% in size; further: potency means the concentration at half of the fitted maximal effect
# How it was run: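 Dead-cell protease release, detected as bis-AAF-R110 fluorescence at 485/520 nm, was measured in LYMP1-003 cells after 16 h compound treatment at 37 C. AC50 values came from Hill-modeled qHTS curves normalized to DMSO (0%) and 15 uM tetraoctylammonium bromide (100%).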
# [18] = molecular target: Estrogen receptor (Homo sapiens) (UniProt P03372); assay: qHTS assay for small molecule antagonists of estrogen receptor alpha signaling (AID 588513; active means well fitted curve in the direction sought with a large enough effect in the signal ratio, with a control signal flat, not every such curve was filed as active; the % refers to the signal ratio)
# How it was run: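 Antagonist mode: inhibition of 0.5 nM 17-beta-estradiol-driven beta-lactamase reporter in HEK 293 ER-alpha-UAS-bla cells, 18 h at 37C, CCF4 readout after 2 h at RT. Normalised to estradiol and DMSO; titration fitted to Hill.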
# [19] = molecular target: Estrogen receptor (Homo sapiens) (UniProt P03372); assay: qHTS assay for small molecule agonists of estrogen receptor alpha signaling (AID 588514; calls by dose curve; further: nearly all actives have a fitted effect of over 70% in size)
# How it was run: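 Read-out: CCF4 fluorescence from a beta-lactamase reporter in ER-alpha-UAS-bla HEK 293 cells after 18 hrs of compound exposure at 37 C. Normalized to 20 nM 17-beta-estradiol (100%) and DMSO (0%).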
# [20] = molecular target: Glucocorticoid receptor (Homo sapiens) (UniProt P04150); assay: qHTS assay for small molecule antagonists of glucocorticoid receptor signaling (AID 588533; active means well fitted inhibition curve with a large enough effect in the signal ratio, with a control signal flat, not every such curve was filed as active; the % refers to the signal ratio)
# How it was run: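 Antagonist-mode qHTS: compound titrations added to GRE-bla HeLa cells, then dexamethasone 2 nM final; 18 h, 37 C. CCF4 FRET fluorescence normalized to dexamethasone and DMSO; IC50 from Hill fit.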
# Sequence of Nuclear receptor ROR-gamma (Homo sapiens) (P51449 whole entry, looked up): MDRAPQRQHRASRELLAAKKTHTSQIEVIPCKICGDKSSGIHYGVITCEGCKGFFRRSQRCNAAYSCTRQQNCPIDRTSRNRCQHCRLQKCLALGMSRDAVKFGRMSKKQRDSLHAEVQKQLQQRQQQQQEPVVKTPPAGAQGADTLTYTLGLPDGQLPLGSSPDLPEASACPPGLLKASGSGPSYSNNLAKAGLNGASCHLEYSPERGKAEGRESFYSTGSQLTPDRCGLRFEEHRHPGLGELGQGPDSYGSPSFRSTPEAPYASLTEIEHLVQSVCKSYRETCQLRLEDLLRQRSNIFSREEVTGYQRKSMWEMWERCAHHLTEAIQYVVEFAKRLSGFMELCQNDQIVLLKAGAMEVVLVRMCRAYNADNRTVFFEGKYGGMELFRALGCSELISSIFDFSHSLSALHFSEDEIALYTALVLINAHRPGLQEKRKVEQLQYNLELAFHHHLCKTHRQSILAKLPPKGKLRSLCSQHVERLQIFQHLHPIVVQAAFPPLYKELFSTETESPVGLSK
# Sequence of Cytochrome P450 3A4 (Homo sapiens) (P08684 whole entry, looked up): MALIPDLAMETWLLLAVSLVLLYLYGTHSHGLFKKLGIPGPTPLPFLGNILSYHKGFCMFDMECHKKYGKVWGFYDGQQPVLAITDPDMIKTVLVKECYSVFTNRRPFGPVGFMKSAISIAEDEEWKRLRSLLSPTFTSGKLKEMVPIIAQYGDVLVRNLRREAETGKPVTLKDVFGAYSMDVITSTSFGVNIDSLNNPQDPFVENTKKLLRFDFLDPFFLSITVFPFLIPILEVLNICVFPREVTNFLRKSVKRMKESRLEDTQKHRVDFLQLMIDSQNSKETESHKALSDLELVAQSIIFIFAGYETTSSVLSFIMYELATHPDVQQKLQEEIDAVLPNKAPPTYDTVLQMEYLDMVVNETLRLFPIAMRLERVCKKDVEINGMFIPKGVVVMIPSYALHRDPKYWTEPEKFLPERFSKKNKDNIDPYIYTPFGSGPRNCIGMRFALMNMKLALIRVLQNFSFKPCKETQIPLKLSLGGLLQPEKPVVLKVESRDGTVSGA
# Sequence of Estrogen receptor (Homo sapiens) (P03372 whole entry, looked up): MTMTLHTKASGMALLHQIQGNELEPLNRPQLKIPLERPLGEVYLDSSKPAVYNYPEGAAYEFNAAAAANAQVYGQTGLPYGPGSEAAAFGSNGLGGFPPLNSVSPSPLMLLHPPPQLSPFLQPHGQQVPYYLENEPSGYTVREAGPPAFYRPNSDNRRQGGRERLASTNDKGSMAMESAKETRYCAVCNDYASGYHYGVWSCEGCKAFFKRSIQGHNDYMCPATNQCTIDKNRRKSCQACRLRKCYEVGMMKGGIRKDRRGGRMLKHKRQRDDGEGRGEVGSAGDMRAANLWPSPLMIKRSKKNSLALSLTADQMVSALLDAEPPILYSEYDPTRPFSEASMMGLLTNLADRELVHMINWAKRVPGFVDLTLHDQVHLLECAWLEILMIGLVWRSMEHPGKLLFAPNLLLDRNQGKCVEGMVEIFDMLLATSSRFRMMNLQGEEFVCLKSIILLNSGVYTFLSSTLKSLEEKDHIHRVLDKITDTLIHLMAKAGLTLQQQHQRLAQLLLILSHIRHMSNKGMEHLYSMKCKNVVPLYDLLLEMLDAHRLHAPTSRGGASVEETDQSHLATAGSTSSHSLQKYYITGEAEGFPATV
# Sequence of Vitamin D3 receptor (Homo sapiens) (P11473 whole entry, looked up): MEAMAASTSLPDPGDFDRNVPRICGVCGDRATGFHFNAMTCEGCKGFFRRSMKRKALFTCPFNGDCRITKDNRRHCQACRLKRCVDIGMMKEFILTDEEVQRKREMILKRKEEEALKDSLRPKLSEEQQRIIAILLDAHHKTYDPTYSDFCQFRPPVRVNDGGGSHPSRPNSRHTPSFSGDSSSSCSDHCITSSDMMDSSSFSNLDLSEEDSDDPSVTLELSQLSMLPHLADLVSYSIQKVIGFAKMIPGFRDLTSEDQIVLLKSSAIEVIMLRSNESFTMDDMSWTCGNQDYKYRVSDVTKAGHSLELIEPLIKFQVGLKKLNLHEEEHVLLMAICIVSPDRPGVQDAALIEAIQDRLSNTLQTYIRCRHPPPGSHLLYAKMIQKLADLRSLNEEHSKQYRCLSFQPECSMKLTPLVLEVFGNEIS
# Sequence of Glucocorticoid receptor (Homo sapiens) (P04150 whole entry, looked up): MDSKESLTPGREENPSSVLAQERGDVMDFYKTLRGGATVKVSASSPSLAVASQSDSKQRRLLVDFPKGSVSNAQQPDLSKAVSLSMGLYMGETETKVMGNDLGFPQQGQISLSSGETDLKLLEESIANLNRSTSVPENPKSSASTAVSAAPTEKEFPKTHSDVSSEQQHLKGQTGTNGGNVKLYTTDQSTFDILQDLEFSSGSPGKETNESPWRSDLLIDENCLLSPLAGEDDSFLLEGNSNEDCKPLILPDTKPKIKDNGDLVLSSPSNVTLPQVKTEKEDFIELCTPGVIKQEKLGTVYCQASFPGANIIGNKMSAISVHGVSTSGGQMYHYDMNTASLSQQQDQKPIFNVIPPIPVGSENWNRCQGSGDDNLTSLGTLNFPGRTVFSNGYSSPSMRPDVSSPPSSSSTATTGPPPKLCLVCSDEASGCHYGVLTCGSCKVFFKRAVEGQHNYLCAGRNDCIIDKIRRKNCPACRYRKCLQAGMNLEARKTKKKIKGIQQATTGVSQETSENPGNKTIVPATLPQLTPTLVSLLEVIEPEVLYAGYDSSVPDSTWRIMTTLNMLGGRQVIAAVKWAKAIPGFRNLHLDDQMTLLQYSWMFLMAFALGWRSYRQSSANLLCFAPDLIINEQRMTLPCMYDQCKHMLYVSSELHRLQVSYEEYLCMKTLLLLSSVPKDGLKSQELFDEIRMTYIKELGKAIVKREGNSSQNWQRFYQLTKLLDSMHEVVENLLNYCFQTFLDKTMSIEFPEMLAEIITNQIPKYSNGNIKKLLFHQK
compound,measurement,setting,value
Cc1cccnc1,"activity change, negative = cytotoxicity",[1],-24.9%
same,Potency,[2],inactive
same,Potency,[3],inactive
same,Potency,[4],inactive
same,outcome,[5],inactive
same,Potency,[6],inactive
same,Potency,[7],inactive
same,Potency,[8],inactive
same,Potency,[9],inactive
same,Potency,[10],inactive
same,activation,[11],-0.701%
same,Potency,[12],inactive
same,max response,[13],-3.56%
same,max response,[14],-8.35%
same,outcome,[15],inactive
COc1cc(-c2ccc(N=C=O)c(OC)c2)ccc1N=C=O,Potency,[3],inactive
same,Potency,[6],12.6 µM (active)
same,Potency,[7],inactive
same,Potency,[9],inactive
same,Potency,[10],2.37 µM (active)
same,max response,[13],21.7% and 2.99%
same,max response,[14],-1.14% and -5.75%
same,outcome,[15],inactive
CC(=O)Nc1cccc(C)c1,"activity change, negative = cytotoxicity",[1],-12.7%
same,Potency,[4],inactive
same,outcome,[16],inactive
same,Potency,[6],inactive
same,Potency,[17],inactive
same,Potency,[7],inactive
same,outcome,[18],inactive
same,Potency,[19],inactive
same,Potency,[20],inactive
same,Potency,[9],inactive
same,Potency,[10],inactive
same,activation,[11],-1.12%
same,Potency,[12],inactive
same,max response,[13],-7.75%
same,max response,[14],2.07%
same,outcome,[15],inactive
C=C1CC[C@H](O)C/C1=C/C=C1\CCC[C@]2(C)[C@@H]([C@H](C)CCCC(C)C)CC[C@@H]12,Potency,[3],inactive
same,outcome,[16],inactive
same,Potency,[17],39.8 µM (active)
same,activation,[11],1.86%
same,Potency,[14],44.7 µM (active)
CCNC(=S)NCC,Potency,[2],inactive
same,Potency,[3],inactive
same,Potency,[7],inactive
same,Potency,[8],inactive
same,outcome,[18],inactive
same,Potency,[19],inactive
same,Potency,[9],inactive
same,Potency,[10],inactive
same,activation,[11],0.201%
same,Potency,[12],inactive
same,max response,[13],-3.61%
same,outcome,[15],inactive
O=C(O)/C=C/c1ccc(/C=C/C(=O)O)cc1,Potency,[2],inactive
same,Potency,[3],inactive
same,outcome,[16],inactive
same,Potency,[6],inactive
same,Potency,[17],inactive
same,Potency,[7],inactive
same,Potency,[8],inactive
same,Potency,[20],inactive
same,Potency,[10],inactive
same,activation,[11],-0.449%
same,Potency,[12],inactive
same,max response,[13],-1.74%
same,outcome,[15],inactive
c1ccc(SCCSc2ccccc2)cc1,"activity change, negative = cytotoxicity",[1],-5.55%
same,Potency,[2],inactive
same,Potency,[3],inactive
same,Potency,[4],inactive
same,outcome,[16],inactive
same,outcome,[5],inactive
same,Potency,[6],inactive
same,Potency,[17],inactive
same,Potency,[9],inactive
same,activation,[11],-4.5%
same,Potency,[12],inactive
same,max response,[14],3.66%
c1ccc2ncccc2c1,"activity change, negative = cytotoxicity",[1],-0.00606%
same,Potency,[3],inactive
same,Potency,[4],inactive
same,Potency,[17],inactive
same,Potency,[7],inactive
same,Potency,[8],inactive
same,outcome,[18],inactive
same,Potency,[19],inactive
same,Potency,[20],inactive
same,Potency,[10],inactive
same,Potency,[12],inactive
same,max response,[13],0.928%
same,max response,[14],-7.69%
same,outcome,[15],inactive
CCCCCCc1ccc(-c2ccc(C#N)cc2)cc1,"activity change, negative = cytotoxicity",[1],-12.5%
same,outcome,[5],inactive
same,Potency,[6],inactive
same,max response,[13],-11.9%
same,max response,[14],-6.02%
same,outcome,[15],inactive
O=c1[nH]ncc2ccccc12,"activity change, negative = cytotoxicity",[1],-142% (active)
same,Potency,[2],inactive
same,Potency,[4],inactive
same,outcome,[16],inactive
same,Potency,[6],inactive
same,Potency,[8],inactive
same,outcome,[18],inactive
same,Potency,[19],inactive
same,Potency,[20],inactive
same,Potency,[9],inactive
same,Potency,[10],inactive
same,activation,[11],0.114%
same,Potency,[12],inactive
same,max response,[13],2.85%
same,outcome,[15],inactive
